NS1 function inh – influenza NS1 inhibition | hit rate 0.4% among 270,000 | Potency, µM (top dose mostly 46.1 µM); also: actives are rising curves; nearly all actives have a fitted effect of over 50% in size
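Read-out: OD600 growth recovery of NS1-expressing budding yeast. Cells grown overnight at 30C in -URA glucose medium, washed, resuspended and diluted 1:100 in 2% galactose assay medium, pH 6.0. Same strain lacking NS1 served as positive control.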
Pf growth 48h – P. falciparum growth inhibition at 48 hours (one generation) | P. falciparum luciferase growth in erythrocytes, 48 h | Potency, µM (top dose mostly 28.7 µM), usual class: inhibitors | hit rate 5.9% among 310,000 | AID 504832; active = well fitted inhibition curve with a large enough effect; inconclusive = small, poorly fitted or top-dose-only effect, or another doubt; inactive = no such curve, though single readings can be large or run the other way
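Read-out is firefly luciferase luminescence from an integrated reporter in P. falciparum, so falling signal marks reduced parasite growth. Infected erythrocytes were at 2% hematocrit and 0.1% parasitemia (final) in Albumax-supplemented RPMI 1640.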
Shiga toxin inh – inhibitors of Shiga toxin in Vero cells. inhibition, % at 38.7 µM. hit rate 9.2% among 290,000. AID 2315. Vero cells, Shiga toxin protein synthesis inhibition reporter; in the data active = inhibition mostly above about 28%, no sharp cut-off; inactive = mostly below about 43%
CHX counter – affects cycloheximide protein synthesis inhibition readout, counter-screen | cell reporter, cycloheximide protein synthesis inhibition counterscreen | max response, % | hit rate 12% among 300,000; in the data active = max response mostly above about 13%, no sharp cut-off; inactive = mostly below about 14%; also: read at 38.3 µM for the half of the compounds with a filed dose
SARS PLpro yeast – blocks SARS-CoV papain-like protease in a yeast assay; S. cerevisiae expressing SARS-CoV PLpro, growth rescue; Potency, µM (top dose mostly 32.9 µM), hits mostly activators; hit rate 0.19% among 330,000; AID 485353; also: nearly all actives have a fitted effect of over 55% in size
Pf growth 96h – inhibits malaria parasite growth, 96 h; P. falciparum luciferase reporter growth, 96 h; Potency, µM (top dose mostly 28.7 µM), hits mostly inhibitors; hit rate 6.9% among 320,000; AID 504834; active = well fitted inhibition curve with a large enough effect; inconclusive = small, poorly fitted or top-dose-only effect, or another doubt; inactive = no such curve, though single readings can be large or run the other way
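P. falciparum expressing integrated firefly luciferase grown in erythrocytes (2% hematocrit, 0.05% parasitemia final) with compounds for 96 hours at 37 C, 5% CO2. Growth inhibition read as loss of luminescence after adding luciferase detection reagent.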
A number is an active result; – = inactive; ? = inconclusive; · = no result given; [ ] = dose if it differs, or a comment. Most compounds without a hit are left out; they make up all but 21% or so of the library. Unless noted, calls follow the shape of the full dose curve.

SMILES	NS1 function inh	Pf growth 48h	Shiga toxin inh	CHX counter	SARS PLpro yeast	Pf growth 96h
CCOc1ccc(/C(O)=C2/C(=O)C(=O)N(CCOCCO)C2c2ccccn2)cc1 (centres undefined)	–	–	57.5	38.6	?	–
CC(C)(C)c1cc(C(=O)Nc2ccc(F)cc2)n(Cc2ccc(F)cc2)n1	–	10µM	43	26	–	12µM
Cc1nn(CC(=O)N2CCC(C(N)=O)CC2)c(=O)c2nn(-c3ccccc3)c(C)c12	–	–	–	–	–	–
Cc1nn(C(C)C(=O)NC2CC2)c(=O)c2nn(-c3ccccc3)c(C)c12 (centres undefined)	–	–	–	–	–	?
CC(C)(C)c1ccc(C(=O)NNC(=O)c2ccccc2Br)cc1	–	–	–	31	–	–
CCOc1cc(/C=N/NC(=O)c2ccccc2OCc2ccc(F)cc2)ccc1O	·	8.3µM	·	·	–	?
CCN(C(=O)COC(=O)CCn1c(C)csc1=O)c1c(N)n(Cc2ccccc2)c(=O)[nH]c1=O	·	–	·	·	–	?
CCCC(=O)Nc1nnc(S(=O)(=O)N(CC)c2ccccc2)s1	–	–	–	–	–	–
CC(C)n1c(SCC(=O)Nc2ccccc2)nc2c1c(=O)n(C)c(=O)n2C	–	12µM	–	–	–	?
O=C(COC(=O)c1cc2ccccc2oc1=O)Nc1cccc(S(=O)(=O)N2CCCCCC2)c1	–	–	64.1	27.2	–	–
N#CCC(=O)NNc1c([N+](=O)[O-])cc(C(F)(F)F)cc1[N+](=O)[O-]	–	–	–	–	–	–
CCOc1ccc(C(=O)Nc2ccc3c(c2)OCCO3)cc1OC	–	–	62.9	19.7	–	–
CC(C)COc1ccc(-c2nnc(-c3ccco3)o2)cc1	–	–	–	29.8	–	?
CCCCC/C=C/C1=CC(=O)C[C@H](c2ccc(OC)c(OC)c2)C1	·	?	·	·	–	?
COc1ccccc1CCc1nnc(CCC(=O)NCC(C)Oc2cccnc2)o1 (centres undefined)	–	–	–	–	–	17µM
COc1ccc(C(=O)CSc2nnc(NC(=O)C3CC(=O)N(c4ccccc4C)C3)s2)cc1 (centres undefined)	–	–	–	–	–	?
CC(=O)c1sc(NC(=O)C=C(C)C)nc1C	–	–	66	44	–	·
Cc1ccsc1/C=N/NC(=O)c1nnn(-c2nonc2N)c1C	–	–	–	12	–	?
COCCN=c1scc(-c2cc(OC)c(OC)c(OC)c2)n1/N=C/c1c(C)[nH]c2ccccc12	?	7.4µM	–	–	–	2.6µM
COc1ccc(-c2noc(CCC(=O)NCCc3cccc(C)c3)n2)cc1	·	–	–	–	–	–
CC(C)C[C@@H](C(=O)NCc1ccco1)N1C(=O)N2CCc3c([nH]c4ccccc34)[C@@]2(C)C1=O	–	?	–	–	–	?
O=C(N/N=C/C1C(c2ccccc2)C1(Cl)Cl)c1cccc(Br)c1 (centres undefined)	–	–	–	23	–	–
CNC(=O)c1cccc(NC(=O)c2ccccc2OCc2ccccc2)c1	–	–	–	–	–	–
CC(C)(C)NC(=O)CN(C(=O)c1snc(C(=O)NC2CCCCC2)c1N)c1ccc(F)cc1	–	7.4µM	–	–	–	?
O=C(Nc1nc2ccc(F)cc2s1)C1CC(=O)N(c2ccc3c(c2)OCCO3)C1 (centres undefined)	·	–	·	·	–	–
SMILES	NS1 function inh	Pf growth 48h	Shiga toxin inh	CHX counter	SARS PLpro yeast	Pf growth 96h
Cc1cccc(C)c1NC(=O)CSc1nc2[nH]c(=O)cc(O)c2s1	·	–	·	·	–	?
COc1ccc(-c2cn(-c3ccc(C)c(C)c3)c(=S)[nH]2)cc1OC	–	13.1µM	–	–	–	–
O=C(Nc1cccc(F)c1)Nc1ccc2c(c1)CCC2	–	–	80	25	–	1.7µM
Cc1cc(C)cc(-n2ccnc2SCC(=O)Nc2nccs2)c1	–	–	–	–	–	–
COc1ccc(CNCCc2ccc(Cl)cc2Cl)cc1	–	–	–	–	–	5.86µM
COc1ccc(N(CC(=O)N2CCOCC2)S(C)(=O)=O)cc1	–	–	–	–	–	?
O=C1N(c2ccc(Cl)cc2)C(c2ccccc2)N2CCCN12 (centres undefined)	–	–	–	–	–	–
COc1cc2c(cc1OC)C(c1cc(C)ccc1C)CC(=O)N2 (centres undefined)	–	–	–	–	·	?

Screening results from PubChem BioAssay.
